Records with an inconclusive call do not appear. Calls of active or inactive are those of the source. Unless noted, the call rests on the fitted dose curve; in most records, active means well fitted curve in the direction sought with a large enough effect in the repeat runs; inconclusive means weak or mixed curves; inactive means no such curve, though single readings can be large; an effect the other way counts as inactive or inconclusive.
Tests used:
[1] = qHTS assay to identify aromatase inhibitors - cell viability counter screen (AID 743084);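 further: cells stimulated with testosterone during compound exposure; nearly all actives have a fitted effect of over 55% in size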
[2] = target: Aryl hydrocarbon receptor (Homo sapiens) (UniProt P35869); assay: qHTS assay to identify small molecule that activate the aryl hydrocarbon receptor (AhR) signaling pathway (AID 743085);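 further: HG2L7.5c1 human HepG2 liver cells with stably integrated DRE-driven firefly reporter; series mostly up to about 70 µM; nearly all actives have a fitted effect of over 15% in size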
Summary of the method: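 Cell line HG2L7.5c1 (human hepatoma, 20× DRE-luc). Plated, 5 h 37C, compound/DMSO added, 24 h 37C. CellTiter-Fluor 30 min 37C → fluorescence; then ONE-Glo 30 min RT → luminescence.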

[3] = qHTS assay to identify small molecule that activate the aryl hydrocarbon receptor (AhR) signaling pathway - cell viability counter screen (AID 743086);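 further: HepG2 liver cells carrying the AhR DRE luciferase reporter; series mostly up to about 70 µM; nearly all actives have a fitted effect of over 45% in size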
Summary of the method: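 HepG2-AhR-luc (HG2L7.5c1) cells, 4000/well, were preincubated 5 h at 37C, exposed to compound in qHTS format for 24 hr at 37C, then given CellTiter-Fluor for 30 min; viability was read as fluorescence in the reporter wells.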

[4] = target: Peroxisome proliferator-activated receptor gamma (Homo sapiens) (UniProt P37231); assay: qHTS assay to identify small molecule agonists of the peroxisome proliferator-activated receptor gamma (PPARg) signaling pathway (AID 743094; active means well fitted activation curve with a large enough effect in the signal ratio in the repeat runs, not every such curve was filed as active; the % refers to the signal ratio)
Summary of the method: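 Cell-based bla reporter, HEK293H background, PPARg-driven UAS. Pre-incubation 5 h, 37C, 5% CO2. Compound 17 h, 37C. Substrate 1 h RT; fluorescence.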

[5] = target: Peroxisome proliferator-activated receptor gamma (Homo sapiens) (UniProt P37231); assay: qHTS assay to identify small molecule antagonists of the peroxisome proliferator-activated receptor gamma (PPARg) signaling pathway (AID 743191; calls by dose curve; further: series mostly up to about 63 µM; nearly all actives have a fitted effect of over 30% in size)
Summary of the method: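 GeneBLAzer PPARg UAS-bla HEK293H cells carrying a UAS-driven beta-lactamase reporter were plated at 3000 cells/well, preincubated 5 h at 37C, then given compound for 17 h at 37C; LiveBLAzer B/G FRET substrate was read after 1 h at room temperature.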

[6] = qHTS assay to identify small molecule antagonists of the peroxisome proliferator-activated receptor gamma (PPARg) signaling pathway - cell viability counter screen (AID 743194); further: nearly all actives have a fitted effect of over 55% in size
Summary of the method: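 PPARg-UAS-bla HEK293H cells were plated, rested 5 h at 37 C, then treated with compounds plus rosiglitazone (50 nM final) for 17 h at 37 C; viability was then read by CellTiter-Glo luminescence after 30 min at room temperature.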

[7] = qHTS assay for small molecule agonists of the antioxidant response element (ARE) signaling pathway (AID 743202; active means well fitted activation curve with a large enough effect in the signal ratio in the repeat runs, not every such curve was filed as active; the % refers to the signal ratio)
Summary of the method: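 Following a 16 h, 37 C exposure of reporter HepG2 cells (ARE-driven beta-lactamase, 2,000 cells/well) to compounds, FRET substrate was applied for 2 h at room temperature and fluorescence intensity recorded.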

[8] = qHTS assay for small molecule agonists of the antioxidant response element (ARE) signaling pathway - cell viability counter screen (AID 743203; calls by dose curve; further: nearly all actives have a fitted effect of over 55% in size)
Summary of the method: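 Measured in the same wells as the beta-lactamase ARE reporter, this read-out is CellTiter-Glo luminescence from HepG2 ARE-bla cells given compounds for 16 hrs.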

[9] = qHTS assay for small molecule activators of the heat shock response signaling pathway - cell viability counter screen (AID 743209); further: nearly all actives have a fitted effect of over 50% in size
Summary of the method: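 Same-well multiplex: after 2.5 h room-temperature incubation with LiveBLAzer B/G substrate and fluorescence reading, CellTiter-Glo reagent was added to HSE-bla HeLa cells that had received compound for 5 h at 37 C; luminescence read after 30 min.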

[10] = qHTS assay for small molecule activators of the heat shock response signaling pathway (AID 743210; active means well fitted activation curve with a large enough effect in the signal ratio in the repeat runs, with a control signal flat, not every such curve was filed as active; the % refers to the signal ratio; further: series mostly up to about 63 µM)
Summary of the method: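 Heat shock element–beta-lactamase HeLa reporter cells; qHTS with compounds for 5 h at 37 C; detection by FRET substrate fluorescence after 2.5 h at RT.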

[11] = qHTS assay to identify small molecule agonists of the peroxisome proliferator-activated receptor delta (PPARd) signaling pathway - cell viability counter screen (AID 743211); further: nearly all actives have a fitted effect of over 55% in size
Summary of the method: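 HEK293H PPARd-bla, 3000 cells/well; 5 h preincubation 37C/5% CO2; cpd in DMSO, 17 h 37C; B/G FRET substrate 2 h RT; CellTiter-Glo 30 min RT, luminescence.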

[12] = target: Peroxisome proliferator-activated receptor delta (Homo sapiens) (UniProt Q03181); assay: qHTS assay to identify small molecule agonists of the peroxisome proliferator-activated receptor delta (PPARd) signaling pathway (AID 743212; calls by dose curve)
Summary of the method: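 Beta-lactamase reporter read by fluorescence (LiveBLAzer B/G FRET, 2 h, room temperature). Test agents, in DMSO, incubated at 37 C with PPARd-bla HEK293H cells.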

[13] = target: Peroxisome proliferator-activated receptor delta (Homo sapiens) (UniProt Q03181); assay: qHTS assay to identify small molecule antagonists of the peroxisome proliferator-activated receptor delta (PPARd) signaling pathway (AID 743215; active means well fitted inhibition curve with a large enough effect in the signal ratio in the repeat runs, not every such curve was filed as active; the % refers to the signal ratio;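 further: cells stimulated with agonist L165041 at 300 nM final during compound exposure; series mostly up to about 62 µM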)
Summary of the method: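 Fluorescence from cleaved LiveBLAzer B/G FRET substrate (2 h, room temperature) reports PPARd-driven beta-lactamase in HEK293H UAS-bla cells. Cells had been treated 17 h at 37 C with compound plus 300 nM final L165041.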

[14] = target: Bile acid receptor (Homo sapiens) (UniProt Q96RI1); assay: qHTS assay to identify small molecule antagonists of the farnesoid-X-receptor (FXR) signaling pathway (AID 743217; active means well fitted inhibition curve with a large enough effect in the signal ratio in the repeat runs, not every such curve was filed as active; the % refers to the signal ratio)
Summary of the method: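 FRET fluorescence after 2 h room-temperature LiveBLAzer loading gives the readout. Prior step: FXR-bla HEK 293T cells, seeded and incubated 5 h, received test compounds plus 50 uM final CDCA for 16 h at 37 °C.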

[15] = target: Bile acid receptor (Homo sapiens) (UniProt Q96RI1); assay: qHTS assay to identify small molecule agonists of the farnesoid-X-receptor (FXR) signaling pathway (AID 743220; active means well fitted activation curve with a large enough effect in the signal ratio in the repeat runs, not every such curve was filed as active; the % refers to the signal ratio)
Summary of the method: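 FXR-UAS-bla HEK 293T cells carrying a UAS-driven beta-lactamase reporter were plated for 5 h at 37C/5% CO2, then exposed to DMSO-dissolved Tox21 10K compounds for 16 h at 37C. A LiveBLAzer B/G FRET substrate was loaded for 2 h at room temperature before fluorescence reading.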

[16] = target: Vitamin D3 receptor (Homo sapiens) (UniProt P11473); assay: qHTS assay to identify small molecule agonists of the vitamin D receptor (VDR) signaling pathway (AID 743222; calls by dose curve)
Summary of the method: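 Following 4 h attachment at 37C, VDR-bla cells (2,000 per well) received DMSO-dissolved compounds or controls. After 16 h incubation, LiveBLAzer B/G FRET substrate was added and fluorescence read 2 h later at room temperature.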

[17] = qHTS assay to identify small molecule antagonists of the peroxisome proliferator-activated receptor delta (PPARd) signaling pathway - cell viability counter screen (AID 743213); further: nearly all actives have a fitted effect of over 50% in size
Summary of the method: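 Luminescence from CellTiter-Glo, added after the bla read and incubated 30 min at room temperature, gives viability of HEK293H PPARd-bla cells exposed to compounds for 17 h at 37 C with 300 nM L165041.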

[18] = qHTS assay to identify small molecule agonists of the farnesoid-X-receptor (FXR) signaling pathway - cell viability counter screen (AID 743218); further: nearly all actives have a fitted effect of over 45% in size
Summary of the method: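 Readout: CellTiter-Glo luminescence, 30 min RT, multiplexed after the FXR-bla FRET reading. HEK 293T FXR-UAS-bla cells received compound 5 h post-plating and were incubated 16 h at 37 C.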

[19] = qHTS assay to identify small molecule antagonists of the farnesoid-X-receptor (FXR) signaling pathway - cell viability counter screen (AID 743221; active means well fitted cell-killing curve with a large enough effect in the repeat runs, not every such curve was filed as active; further: nearly all actives have a fitted effect of over 50% in size)
Summary of the method: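 Luminescence from CellTiter-Glo measures cytotoxicity in GeneBLAzer FXR-UAS-bla HEK 293T cells. Cells were exposed to compounds with 50 uM chenodeoxycholic acid (final) for 16 h at 37 C, in wells also used for the reporter readout.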

[20] = target: Vitamin D3 receptor (Homo sapiens) (UniProt P11473); assay: qHTS assay to identify small molecule antagonists of the vitamin D receptor (VDR) signaling pathway (AID 743223; active means well fitted inhibition curve with a large enough effect in the signal ratio in the repeat runs, not every such curve was filed as active; the % refers to the signal ratio)
Summary of the method: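 Antagonist mode uses 1alpha,25-dihydroxyvitamin D3 at 3 nM final as stimulus. VDR-bla cells receive compounds in DMSO, incubate 16 h at 37C, then a beta-lactamase FRET substrate for 2 h at room temperature before fluorescence measurement.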

Measured: Potency

Sequence of Bile acid receptor (Homo sapiens) (Q96RI1 whole entry, looked up): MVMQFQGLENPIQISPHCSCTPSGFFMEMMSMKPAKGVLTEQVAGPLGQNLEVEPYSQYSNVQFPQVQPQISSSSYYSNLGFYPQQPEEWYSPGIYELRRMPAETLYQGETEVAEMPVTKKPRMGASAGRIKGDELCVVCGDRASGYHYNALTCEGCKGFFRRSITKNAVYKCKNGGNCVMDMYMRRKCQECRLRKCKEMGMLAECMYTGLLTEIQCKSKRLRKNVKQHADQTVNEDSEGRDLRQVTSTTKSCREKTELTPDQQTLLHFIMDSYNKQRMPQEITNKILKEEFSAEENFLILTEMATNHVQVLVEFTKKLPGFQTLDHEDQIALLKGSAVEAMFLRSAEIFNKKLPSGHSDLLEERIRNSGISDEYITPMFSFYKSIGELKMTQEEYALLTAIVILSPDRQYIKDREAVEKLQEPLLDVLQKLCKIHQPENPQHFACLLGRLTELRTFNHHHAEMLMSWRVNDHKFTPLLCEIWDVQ
Sequence of Aryl hydrocarbon receptor (Homo sapiens) (P35869 whole entry, looked up): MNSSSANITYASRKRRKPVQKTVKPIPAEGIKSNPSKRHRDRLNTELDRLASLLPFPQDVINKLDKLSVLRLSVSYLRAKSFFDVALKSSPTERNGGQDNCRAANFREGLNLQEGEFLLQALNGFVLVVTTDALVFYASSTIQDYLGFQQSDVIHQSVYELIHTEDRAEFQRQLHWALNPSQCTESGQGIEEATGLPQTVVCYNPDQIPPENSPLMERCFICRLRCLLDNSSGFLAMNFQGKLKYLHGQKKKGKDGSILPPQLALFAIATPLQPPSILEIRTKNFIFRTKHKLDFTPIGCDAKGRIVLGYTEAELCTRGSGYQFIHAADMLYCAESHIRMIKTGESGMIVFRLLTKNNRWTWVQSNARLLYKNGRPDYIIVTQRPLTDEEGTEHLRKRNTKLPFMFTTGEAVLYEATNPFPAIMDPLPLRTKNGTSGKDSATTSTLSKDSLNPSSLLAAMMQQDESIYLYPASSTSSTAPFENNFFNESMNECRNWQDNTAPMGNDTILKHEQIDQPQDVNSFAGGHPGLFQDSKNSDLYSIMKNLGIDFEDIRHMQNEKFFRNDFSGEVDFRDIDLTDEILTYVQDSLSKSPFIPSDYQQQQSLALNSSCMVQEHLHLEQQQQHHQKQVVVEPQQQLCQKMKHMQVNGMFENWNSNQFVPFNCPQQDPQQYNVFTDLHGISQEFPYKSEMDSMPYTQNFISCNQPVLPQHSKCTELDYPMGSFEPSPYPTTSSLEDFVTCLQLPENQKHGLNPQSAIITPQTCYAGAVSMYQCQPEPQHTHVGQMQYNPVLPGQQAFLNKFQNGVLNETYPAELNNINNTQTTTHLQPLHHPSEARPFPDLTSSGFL
Sequence of Vitamin D3 receptor (Homo sapiens) (P11473 whole entry, looked up): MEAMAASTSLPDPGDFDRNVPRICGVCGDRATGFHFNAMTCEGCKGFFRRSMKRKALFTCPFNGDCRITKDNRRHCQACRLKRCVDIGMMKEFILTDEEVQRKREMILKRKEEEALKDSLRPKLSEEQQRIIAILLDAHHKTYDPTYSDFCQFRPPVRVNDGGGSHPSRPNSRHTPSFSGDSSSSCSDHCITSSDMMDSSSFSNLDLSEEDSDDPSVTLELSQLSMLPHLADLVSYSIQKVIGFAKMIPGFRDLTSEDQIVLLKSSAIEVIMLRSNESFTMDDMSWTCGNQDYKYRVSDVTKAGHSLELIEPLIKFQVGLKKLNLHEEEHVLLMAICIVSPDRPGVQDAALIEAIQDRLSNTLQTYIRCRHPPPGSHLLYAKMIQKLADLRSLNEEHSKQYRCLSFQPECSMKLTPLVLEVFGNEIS
Sequence of Peroxisome proliferator-activated receptor delta (Homo sapiens) (Q03181 whole entry, looked up): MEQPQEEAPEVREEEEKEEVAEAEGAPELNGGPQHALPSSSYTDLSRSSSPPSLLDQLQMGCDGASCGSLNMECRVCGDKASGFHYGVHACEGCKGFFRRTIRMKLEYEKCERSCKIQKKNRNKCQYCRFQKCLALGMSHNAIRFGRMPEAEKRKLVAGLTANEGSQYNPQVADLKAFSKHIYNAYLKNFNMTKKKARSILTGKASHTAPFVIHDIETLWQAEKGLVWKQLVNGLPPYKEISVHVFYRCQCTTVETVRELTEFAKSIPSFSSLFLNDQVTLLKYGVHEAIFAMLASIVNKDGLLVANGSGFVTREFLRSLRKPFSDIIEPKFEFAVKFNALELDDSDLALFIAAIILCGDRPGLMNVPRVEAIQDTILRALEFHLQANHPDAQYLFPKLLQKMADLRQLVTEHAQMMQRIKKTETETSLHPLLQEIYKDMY
Sequence of Peroxisome proliferator-activated receptor gamma (Homo sapiens) (P37231 whole entry, looked up): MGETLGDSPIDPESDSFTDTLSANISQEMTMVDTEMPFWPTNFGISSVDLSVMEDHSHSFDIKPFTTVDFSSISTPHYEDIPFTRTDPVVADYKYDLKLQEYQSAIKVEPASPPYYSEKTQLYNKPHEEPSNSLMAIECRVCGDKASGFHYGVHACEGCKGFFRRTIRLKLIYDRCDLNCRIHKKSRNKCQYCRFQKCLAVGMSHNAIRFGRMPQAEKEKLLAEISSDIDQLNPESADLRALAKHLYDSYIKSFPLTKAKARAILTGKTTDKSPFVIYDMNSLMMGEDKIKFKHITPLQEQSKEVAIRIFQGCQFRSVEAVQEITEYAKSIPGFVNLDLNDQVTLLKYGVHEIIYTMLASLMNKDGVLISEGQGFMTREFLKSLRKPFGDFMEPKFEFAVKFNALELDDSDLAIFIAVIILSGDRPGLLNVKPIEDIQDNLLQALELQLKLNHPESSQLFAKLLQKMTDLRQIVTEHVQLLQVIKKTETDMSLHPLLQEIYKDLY

CC(=O)Oc1ccc(C(C)=O)cc1
not listed: [17] | [18] | [19] | [20]
inactive: all other assays above

COc1cc2nc(N3CCN(C(=O)C4CCCO4)CC3)nc(N)c2cc1OC (stereo not drawn)
not listed: [14] | [15] | [16] | [20]
inactive: all other assays above

NCC1CCC(C(=O)Oc2ccc(CCC(=O)O)cc2)CC1 (stereo not drawn)
not listed: [12] | [18]
inactive: all other assays above

CCN1CCN(C(=O)N[C@@H](C(=O)N[C@@H]2C(=O)N3[C@@H]2SC(C)(C)[C@H]3C(=O)O)c2ccccc2)C(=O)C1=O
not listed: [15]
inactive: all other assays above

CCCCCCC(=O)c1ccccc1
not listed: [16] | [18] | [19] | [20]
inactive: all other assays above

O=C(O)CCCCCCCCCC(=O)O
not listed: [14] | [15]
inactive: all other assays above

Cc1cc(O)c(Cl)cc1C
not listed: [19]
inactive: all other assays above

O=S(=O)(O)c1ccc(Cl)cc1
inactive: all assays above

CCOC(=O)[C@H](CCc1ccccc1)N[C@H]1CS[C@H](c2cccs2)CN(CC(=O)O)C1=O
not listed: [14] | [15] | [16] | [20]
inactive: all other assays above

CC(C)OCCO
not listed: [12] | [13] | [14] | [15] | [17]
inactive: all other assays above

CC(=O)SC[C@@H](C)C(=O)N1CCC[C@H]1C(=O)N[C@@H](Cc1ccccc1)C(=O)O
not listed: [19]
inactive: all other assays above

CC(C)=CCC/C(C)=C\C#N
not listed: [12] | [13] | [14]
inactive: all other assays above

CC(C)C(C)C
not listed: [11] | [14] | [15] | [16] | [18] | [20]
inactive: all other assays above

O=c1c(O)c(O)c1=O
not listed: [14] | [15]
inactive: all other assays above

COC(=O)C(c1ccccc1Cl)N1CCc2sccc2C1 (stereo not drawn)
not listed: [14] | [15] | [18] | [19]
inactive: all other assays above

CCCCCC(CC)OC(=O)CCCOc1ccc(Cl)cc1Cl (stereo not drawn)
not listed: [14] | [15]
inactive: all other assays above

CC/C=C\CCOC(=O)c1ccccc1
not listed: [16]
inactive: all other assays above

COc1cc(OC)cc(OC)c1
not listed: [12]
inactive: all other assays above

CCCCNCC
not listed: [10] | [14] | [15] | [16] | [20]
inactive: all other assays above

COC(=O)c1c(C)cc(O)c(C)c1O
not listed: [14] | [15]
inactive: all other assays above

CC12CCCC=C1C(=O)OC2=O (stereo not drawn)
not listed: [14] | [15] | [17] | [18]
inactive: all other assays above

CCc1ncc(C)[nH]1
not listed: [14] | [18]
inactive: all other assays above

O=CN1CCCCC1
not listed: [14] | [15]
inactive: all other assays above

CC(C)(Sc1cc(C(C)(C)C)c(O)c(C(C)(C)C)c1)Sc1cc(C(C)(C)C)c(O)c(C(C)(C)C)c1
not listed: [14] | [15]
inactive: all other assays above

C=CCON/C(CCC)=C1\C(=O)CC(C)(C)C(C(=O)OC)=C1O
not listed: [15] | [19]
inactive: all other assays above

Nc1cc(S(=O)(=O)O)ccc1O
not listed: [14] | [15] | [18]
inactive: all other assays above

CN1CCN(C(=O)C2CCCCC2)CC1
inactive: all assays above

CCCCCCCCCCCCCCBr
not listed: [12] | [13] | [18]
inactive: all other assays above

O=Cc1ccccc1S(=O)(=O)O
not listed: [14] | [15]
inactive: all other assays above

C[C@H]1COc2c(C3(N)CC3)c(F)cc3c(=O)c(C(=O)O)cn1c23
not listed: [18] | [19]
inactive: all other assays above

O=C(O)CCC(=O)Nc1ccc(S(=O)(=O)Nc2nccs2)cc1
not listed: [15]
inactive: all other assays above
